MITF primary: MITF inhibitors, primary screen, biochemical, AlphaScreen, human; Microphthalmia-associated transcription factor (Homo sapiens), O75030; AlphaScreen MITF homodimerization, bead proximity signal; inhibition, % at 2.6 µM; 650,000 compounds, 0.91% hits; in the data active = inhibition above about 50%;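 note: 0% = vehicle wells with protein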
FBW7 activator: FBW7 E3 ligase activators, primary screen, biochemical, AlphaScreen, human; AlphaScreen FBW7–phospho-cyclin E peptide binding, activator screen; F-box/WD repeat-containing protein 7 (Homo sapiens), Q969H0; 650,000 compounds, 0.13% hits; normalized activity (activation), % at 26.1 µM; AID 1259310, 2017; in the data active = normalized activity above about 1.9%;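 note: purified mutant Fbw7 with reduced substrate affinity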
GPR151 activ: activators of human GPR151, primary screen, cell-based, PathHunter beta-arrestin, luminescence; activation, % at 11.2 µM; 650,000 compounds, 1% hits; G-protein coupled receptor 151 (Homo sapiens), Q8TDV0; PathHunter beta-arrestin GPR151 cells; in the data active = activation above about 4.9%;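 note: 0% = median of compound wells and 100% = cells with positive control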
Target sequence (Q8TDV0 whole entry, looked up): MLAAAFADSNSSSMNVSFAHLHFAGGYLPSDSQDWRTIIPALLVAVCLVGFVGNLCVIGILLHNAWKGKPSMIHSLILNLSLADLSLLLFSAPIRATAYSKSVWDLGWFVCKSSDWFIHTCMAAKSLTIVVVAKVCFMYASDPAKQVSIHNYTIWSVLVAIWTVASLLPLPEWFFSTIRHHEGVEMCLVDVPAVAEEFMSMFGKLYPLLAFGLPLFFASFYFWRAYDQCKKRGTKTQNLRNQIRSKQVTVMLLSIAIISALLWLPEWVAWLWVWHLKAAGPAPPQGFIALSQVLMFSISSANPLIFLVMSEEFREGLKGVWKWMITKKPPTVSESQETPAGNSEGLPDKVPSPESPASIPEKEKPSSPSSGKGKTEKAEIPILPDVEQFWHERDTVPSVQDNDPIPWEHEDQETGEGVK
TEAD-YAP inh: TEAD-YAP interaction inhibition, primary screen, TEAD-YAP interaction inhibitor project, luminescence, HEK-TIYL cells; inhibition, % at 9.12 µM; TEAD-Gal4/YAP UAS-luciferase luminescence; 640,000 compounds, 1.4% hits; AID 1259422, 2018; in the data active = inhibition above about 32%;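 note: 0% = median of test compound wells and 100% = reference inhibitor wells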
MITF confirm: MITF inhibitors, retest of hits, confirmation, biochemical, AlphaScreen, triplicate; 4,700 compounds, 16% hits; shares compounds with MITF primary; inhibition, % at 2.6 µM; AlphaScreen MITF homodimerization, biotin/His-MITF beads;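 active = inhibition above a cutoff derived from the DMSO control wells, cut at about 28% in these data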;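 note: 0% = MITF dimer wells with DMSO only; inhibitors lower the bead chemiluminescence by keeping MITF from dimerizing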
AS interf ctr: AlphaScreen optical interference compounds, counter-screen for MITF inhibitor project, biochemical, triplicate. shares compounds with MITF primary. LysRS AlphaScreen counterscreen, signal interference. inhibition, % at 2.6 µM. 4,700 compounds, 7.6% hits. AID 1259376, 2018;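 active = inhibition above a cutoff derived from the DMSO control wells, cut at about 30% in these data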
An asterisk follows results filed as active; . = not tested or not shown. A selection: hits, their analogues and other compounds. The true share with any hit is near 3.5%.

SMILES	MITF primary	FBW7 activator	GPR151 activ	TEAD-YAP inh	MITF confirm	AS interf ctr
O=C(O)c1cccc(-c2cc(C(=O)O)ncc2C(=O)O)c1	57*	-1	2	-1	16	38*
CCCCCC(=O)Nc1cccc(-c2nc3cc(C)c(C)cc3o2)c1C	7	0	1	8	.	.
O=C(CNCc1ccc(Cl)cc1)Nc1ccccc1N1CCOCC1	61*	0	0	-1	5	11
COCC(=O)N1CCN(Cc2nc3ccccc3[nH]2)CC1	58*	0	2	-5	3	15
COc1ccc(-c2cccc(C(=O)NCc3nc4ccccc4[nH]3)c2)cc1	7	0	0	-12	.	.
COc1ccc(C/C(C)=N/Nc2nc3ccccc3[nH]2)cc1	67*	0	-1	-45	16	38*
COc1cccc(CN2CCN(S(=O)(=O)Cc3ccccc3)CC2)c1	68*	0	0	1	4	14
c1ccc2c(c1)nc(NCCCN1CCOCC1)c1nnnn12	7	0	-2	-8	.	.
CCC(CC)C(=O)Nc1nnc(SCC(=O)NC2CCCC2)s1	61*	0	0	3	1	11
CCOC(=O)c1sc(NC(=O)COc2ccccc2C(C)(C)C)nc1C	2	0	0	-2	.	.
CCCN(c1ccc(OCC)cc1)c1ncnc2nc[nH]c12	9	1	-1	18	.	.
COc1ccc2ccccc2c1/C=C(\C#N)C(N)=O	-5	0	1	-1	.	.
N#Cc1cccc(S(=O)(=O)n2nc(-c3ccccc3)cc2N)c1	14	0	0	1	.	.
CC1=NN(c2cccc(C(=O)O)c2)C(=O)C1	60*	0	0	-2	14	25
CCOC(=O)C1=C(CN2CCCC2)NC(=O)NC1c1cccs1 (centres undefined)	4	1	-1	4	.	.
COc1ccc(/C=C/C(=O)Nc2sc3c(c2C(N)=O)CCCCC3)cc1	13	0	0	4	.	.
CCCNc1ccc2ncc(-c3cc4ccccc4s3)n2n1	-13	0	3	-11	.	.
CS(=O)(=O)N1CCN(Cc2nc3ccccc3[nH]2)CC1	72*	0	-1	0	8	12
CCCN1C(=O)/C(=C/c2c(N3CCCCC3)nc3ccc(C)cn3c2=O)SC1=S	-2	0	1	13	.	.
COc1ccccc1Nc1c(-c2ccc(C)c(C)c2)c(=O)c1=O	16	1	0	-10	.	.
CC(C)(C)C(=O)COC(=O)[C@@H]1CC(O)CN1S(=O)(=O)c1ccc(F)cc1 (some centres undefined)	60*	0	2	13	0	-2
COc1ccc(-c2nc(NCCc3ccc(O)cc3)c3ncn(C(C)C)c3n2)cc1	18	0	-1	61*	.	.
CCCCNC(=O)c1sc(=S)n(CCc2ccccc2)c1N	-1	0	-1	-10	.	.
O=c1cc(-c2cc(O)c(O)c([C@@H]3O[C@H](CO)[C@@H](O)[C@H](O)[C@H]3O)c2)oc2cc(O[C@@H]3O[C@H](CO)[C@@H](O)[C@H](O)[C@H]3O)cc(O)c12	-16	0	0	16	.	.
CSc1ccc(CN2CCN(Cc3cccc4ccccc34)CC2)cc1	74*	0	1	-8	14	20
SMILES	MITF primary	FBW7 activator	GPR151 activ	TEAD-YAP inh	MITF confirm	AS interf ctr
Cc1cc(NCCOc2ccccc2)nc(Nc2ccccc2)n1	0	0	1	9	.	.
O=c1c(Nc2ccc(Cl)cc2)c(-c2ccccc2)c1=O	9	0	0	-2	.	.
O=C(N/N=C/c1c(O)ccc2ccccc12)c1c[nH]c2ccccc12	7	0	3	8	.	.
O=[N+]([O-])c1ccccc1OCCCn1cnc2ccccc21	60*	0	1	-72	11	13
Cc1ccc(C(c2cccc([N+](=O)[O-])c2)c2ccc(C)o2)o1	-1	0	-1	-11	.	.
OC(CN1CCN(Cc2ccccc2)CC1)CN1c2ccccc2Sc2ccccc21 (centres undefined)	56*	-1	3	5	6	0
COc1ccc(CN2CCN(Cc3ccc(F)cc3)CC2)c(OC)c1OC	60*	0	0	1	2	7
O=C(NN1C(=O)c2ccc(Oc3ccc([N+](=O)[O-])cc3)cc2C1=O)c1ccco1	58*	0	-1	-73	1	4
COc1ccc(NC(=O)c2ccc(Br)cc2)c2cccnc12	24	0	-1	5	.	.
O=[N+]([O-])c1ccccc1OCCOCCOc1cccc2cccnc12	69*	1	3	-4	8	16
Brc1cccc(OCCCn2ccnc2)c1	65*	0	0	4	3	0
CCCC(=O)N(C)c1nnc(-c2ccc(F)cc2)s1	9	0	2	-46	.	.
CC(C)NCC(=O)Nc1c2c(nc3c1CCC3)CCCC2	75*	0	-1	0	1	-3
COc1cc(CN2CCC(C(=O)N3CCCC(C)C3)CC2)cc(Br)c1O (centres undefined)	52*	1	-1	-1	-7	-4
Cn1c(=O)cc(N2CCCC2)n(Cc2cccc(C(F)(F)F)c2)c1=O	68*	0	1	6	12	18
Fc1ccc(-n2cc(-c3ccccc3)c3c(N4CCN(c5ccccc5F)CC4)ncnc32)cc1	-7	0	-1	5	.	.
CC(C)(C)C(=O)Nc1cccc(-c2nc3ncccc3o2)c1	1	0	-2	-12	.	.
OCC1CCCN1c1nccc(NCc2cccc(C(F)(F)F)c2)n1 (centres undefined)	-4	0	1	43*	.	.
COc1ccc(-c2cc(=O)c3cc(C)ccc3o2)cc1	-9	0	-5	18	.	.
CCCCC[C@H](O)/C=C/[C@H]1C(=O)C[C@H](O)[C@@H]1C/C=C\CCCC(=O)OCC(O)CO (some centres undefined)	71*	.	1	.	-6	-3
CCOC(=O)CN(c1cccc(C)c1)C1SC(=O)N(Cc2cccc(C(=O)O)c2)C1=O (centres undefined)	1	1	0	-5	.	.
Cc1cc(=O)n2nc(N3CCCC3C(=O)NCc3ccccc3F)sc2n1 (centres undefined)	5	0	4	4	.	.
O=C(COC(=O)c1ccc(O)cc1)NC1CCCCCC1	-6	0	1	-6	.	.
COc1ccc(NC(=O)c2sc3nc4ccc(C)cc4cc3c2N)cc1OC	65*	0	0	-6	7	21
CCCS(=O)(=O)N1CCN(Cc2ccc(OC)c(OC)c2OC)CC1	52*	0	0	-1	7	7
COc1ccc(C(=O)N2CCN(Cc3c[nH]c4ccccc34)CC2)cc1	76*	0	0	16	-12	-6
C/C(=N/NC(=O)Cc1cccn1C)c1ccc(Br)cc1	23	0	-1	2	.	.
